# Reference: PubChem BioAssay (NCI)
# The panel holds about 79,000 compounds, 15% with a hit somewhere; the sample as a whole holds those more often. A number with no mark means an inactive call. Active and inactive are the calls of the source. Cut-off read from the data, not from the text of the source: active = growth inhibition above about 70%; inactive = the rest.
# Assays:
# [1] = NCI Yeast Anticancer Drug Screen. Data for the rad50 strain (AID 155);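 note: 0% = growth of vehicle-only cultures of the same strain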; conditions: S. cerevisiae rad50 strain growth inhibition, hits give high values
# Method in brief: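 Readout: growth inhibition relative to vehicle-treated cultures. Compound exposure was carried out in a genetically defined yeast strain deficient in DNA damage repair.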
# [2] = NCI Yeast Anticancer Drug Screen. Data for the mec2-1 strain (AID 157); conditions: S. cerevisiae mec2-1 strain, hits give high values
# Method in brief: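 Growth inhibition is read against vehicle-treated controls after compound exposure of the mec2-1 yeast strain, which is defective in DNA damage repair or cell cycle control.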
# [3] = NCI Yeast Anticancer Drug Screen. Data for the sgs1 mgt1 strain (AID 161);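 note: 0% = growth of cultures given vehicle only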; conditions: S. cerevisiae sgs1 mgt1 strain, hits give high values
# Method in brief: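 Compounds are added to genetically altered yeast, and growth is compared with cultures given vehicle alone to give percent inhibition.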
# [4] = NCI Yeast Anticancer Drug Screen. Data for the cln2 rad14 strain (AID 165);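 note: 0% = growth equal to vehicle treated cultures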; conditions: S. cerevisiae cln2 rad14 strain, hits give high values
# Method in brief: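 Growth inhibition, relative to vehicle-treated controls, is the read-out. The test organism is a yeast strain with defined genetic alterations, cln2 rad14.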
# [5] = NCI Yeast Anticancer Drug Screen. Data for the bub3 strain (AID 167); conditions: S. cerevisiae bub3 mutant strain, hits give high values
# Method in brief: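 Readout: yeast growth inhibition, expressed relative to vehicle-only wells. The test organism is a mutant strain from a panel with lesions in DNA repair or checkpoint genes.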
# [6] = NCI Yeast Anticancer Drug Screen. Data for the mlh1 rad18 strain (AID 175); conditions: S. cerevisiae mlh1 rad18 strain growth inhibition, hits give high values
# Method in brief: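 Cells of a genetically altered yeast strain, deficient in DNA damage repair, were treated with compound. Their growth was then compared with that of vehicle-treated cultures to give inhibition.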
# [7] = at 5.0 µM (retest, dose inferred, filed as 0.5)
# [8] = at 50.0 µM (retest, dose inferred, filed as 5.0)
SMILES,"growth inhibition [1, 7]","growth inhibition [1, 8]",growth inhibition ([1]; at 50.0 µM),"growth inhibition [2, 7]","growth inhibition [2, 8]",growth inhibition ([2]; at 50.0 µM),"growth inhibition [3, 7]","growth inhibition [3, 8]",growth inhibition ([3]; at 50.0 µM),"growth inhibition [4, 7]","growth inhibition [4, 8]",growth inhibition ([4]; at 50.0 µM),"growth inhibition [5, 7]","growth inhibition [5, 8]",growth inhibition ([5]; at 50.0 µM),"growth inhibition [6, 7]","growth inhibition [6, 8]",growth inhibition ([6]; at 50.0 µM)
CCS(=O)(=O)OC(C)CCl (stereo not given),-2%,-3%,-5.65%,1%,0%,-14.7%,0%,-1%,11.8%,-2%,2%,70.2% (active),-2%,-3%,-4.9%,-2%,-5%,49.5%
NC(Cc1ccccc1)c1ccc2cccc3c2c1CC3 (stereo not given),-5%,4%,0.3%,-5%,8%,33.8%,-2%,25%,5.55%,-6%,-1%,-4.25%,-2%,9%,21.1%,-2%,34%,51.5%
CCCC/C(=N/Nc1ccc([N+](=O)[O-])cc1)C(=O)O,14%,97% (active),71.5% (active),8%,95% (active),24.3%,14%,97% (active),75% (active),-3%,60%,24.5%,18%,98% (active),82% (active),21%,98% (active),57.4%
O=C(O)Cc1cccc2cc3c(ccc4ccccc43)cc12,15%,34%,47.7%,8%,32%,91% (active),11%,47%,10.1%,-2%,44%,96.6% (active),2%,42%,93.3% (active),8%,44%,96.7% (active)
COc1cccc2c1OC(c1ccc(Cl)cc1)C([N+](=O)[O-])=C2 (stereo not given),94% (active),96% (active),85.7% (active),95% (active),95% (active),89% (active),93% (active),96% (active),87.6% (active),86% (active),95% (active),81.8% (active),97% (active),96% (active),85.5% (active),96% (active),95% (active),84% (active)
Cc1ccc2c(c1)[n+]([O-])c(N)n[n+]2[O-],21%,61%,75.7% (active),1%,35%,48.4%,17%,43%,57.1%,11%,47%,40.2%,-7%,36%,43.1%,20%,64%,50.6%
CCOC(=O)c1cnc2cc3cccccc3n2c1=O,4%,62%,71.7% (active),-1%,41%,42.5%,13%,65%,76.5% (active),-2%,44%,54.9%,-2%,67%,31.6%,-1%,86% (active),93.3% (active)
COC(=Nc1ccccc1)SSC(C)C,23%,77% (active),84.5% (active),19%,57%,86.8% (active),38%,87% (active),81.6% (active),38%,66%,46.4%,46%,92% (active),86.2% (active),21%,64%,85.5% (active)
Cc1ccc(SSCCCS(=O)O)cc1,-1%,-93%,61.1%,-3%,60%,50.7%,6%,78% (active),83.8% (active),-12%,41%,60.1%,4%,82% (active),66.3%,3%,66%,75.2% (active)
CSc1ccc(/C=C2\CN(C)C/C(=C\c3ccc(SC)cc3)C2=O)cc1,43%,52%,73.5% (active),-7%,32%,70% (active),36%,61%,91.6% (active),34%,33%,68.4%,25%,45%,44%,29%,15%,82.8% (active)
Cc1ccc(S(=O)(=O)Oc2ccc(C(C)(C)C)cc2Cl)cc1,-8%,-11%,-5.5%,-22%,-25%,2%,11%,3%,9.35%,-3%,-3%,-7.7%,1%,-1%,11.4%,20%,0%,14.4%
N=C1C=CC(=C(c2ccc(N)cc2)c2ccc(N)cc2)C=C1,-2%,99% (active),98.8% (active),24%,98% (active),98.5% (active),8%,97% (active),97.8% (active),-15%,93% (active),96.8% (active),12%,98% (active),98.3% (active),-4%,97% (active),97.4% (active)
CC(C)c1ccc(N2C(=O)C=CC2=O)cc1,98% (active),97% (active),99.7% (active),98% (active),99% (active),99.7% (active),95% (active),98% (active),99.5% (active),91% (active),99% (active),99.5% (active),98% (active),98% (active),99.5% (active),95% (active),98% (active),99.2% (active)
CC(=O)OC1=CC2(OC(C)=O)CC(C)(C)C1C1C(=O)C=CC(=O)C12 (stereo not given),8%,14%,53.1%,-8%,10%,65.3%,0%,13%,68.2%,3%,-10%,33.9%,4%,14%,73.8% (active),5%,21%,17.1%
O=S(=O)(ON=C1C=CC(=NOS(=O)(=O)c2ccccc2)C=C1)c1ccccc1,27%,44%,95.2% (active),6%,55%,94% (active),21%,48%,95% (active),16%,54%,94.1% (active),14%,54%,96.7% (active),48%,76% (active),96% (active)
CC(=O)C1CCCCC1/C=C/[N+](=O)[O-] (stereo not given),23%,93% (active),99.5% (active),16%,74% (active),99.7% (active),25%,93% (active),99.1% (active),6%,27%,99% (active),30%,91% (active),99.5% (active),42%,97% (active),99.2% (active)
O=[N+]([O-])CCc1ccco1,3%,0%,74.8% (active),1%,-1%,73.2% (active),2%,2%,47.4%,3%,0%,56.2%,4%,-4%,95.2% (active),0%,-1%,44.1%
C/C(=N/NC(=S)Nc1cccc(Cl)c1)c1ccccn1,78% (active),97% (active),79% (active),91% (active),97% (active),86.7% (active),85% (active),97% (active),87% (active),81% (active),96% (active),88.2% (active),82% (active),96% (active),90% (active),91% (active),97% (active),90.1% (active)
COC(=O)c1cc(=O)n(-c2ccccc2C(F)(F)F)c(SC)n1,24%,91% (active),99.2% (active),14%,92% (active),99.5% (active),43%,94% (active),99.5% (active),14%,87% (active),96.8% (active),7%,89% (active),99.5% (active),39%,95% (active),99.5% (active)
CCC(c1ccc(Cl)cc1)C(C#N)c1ccc(Cl)cc1 (stereo not given),10%,55%,84.3% (active),-1%,33%,61.5%,-3%,46%,68.1%,-8%,12%,11.4%,6%,44%,41.8%,2%,52%,76.4% (active)
